Results on 34 molecules are retold here after PubChem BioAssay (NCATS).

Values joined by “and” are separate entries in the source; they are usually repeats but may differ in a detail not shown here. Identical values can stand only once. Results filed as inconclusive are left out. A number with no mark means an inactive call. Active and inactive are the calls of the source. Calls come from the whole dose curve; as a rule, active = well fitted cell-killing curve with a large enough effect; inconclusive = small, poorly fitted or top-dose-only effect, or effect the other way; inactive = no such curve, though single readings can be large or run the other way.
Potency is the fitted concentration of half-maximal effect.

The first experiment is described as follows: Viability qHTS for spleen associated tyrosine kinase inhibitor (SYKi) naive MV4-11 cells (AID 1963823). Note: nearly all actives have a fitted effect of over 40% in size. To be noted: MV4-11 AML viability, CellTiter-Glo luminescence, 72 h; series mostly up to 45 µM; viability (% of control): at the top concentration. The procedure, abridged: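 In this viability screen, compounds acted on SYK inhibitor naive MV4-11 cells for three days (72 hr, 37 C). Remaining viable cells were measured by CellTiter-Glo luminescence following a 10 min room-temperature development.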
Background: Quantitative high-throughput screening tests each substance at several concentrations.
Take `COc1ccc(-c2cc(C(O)C3CCCCN3)c3ccccc3n2)cc1` (centres undefined): the Potency is 0.525 µM (active).
For the molecule `[2H]c1nc(C)nc([2H])c1-c1cc(NC[C@@H](C)c2cccc3c(C(=O)NC)ccnc23)ncn1`, the “viability (% of control)” value is 71.1%.
Still for that read-out and setting: under `Cc1cc(C)cc(OCC2CNC(=O)O2)c1` (centres undefined) stands 76.2%.
Regarding `Cc1cc(F)c(C(=O)Nc2cccc(-c3nncn3C(C)C)n2)cc1-n1cnc(C2CC2)c1`, the Potency is 5.25 µM (active).
Consider `CCCOC(=O)c1ccc(N)cc1`, for which the “viability (% of control)” value was 97.3%.
On the same count and under the same terms, for `NC(N)=Nc1nc(CSCC/C(N)=N/S(N)(=O)=O)cs1` the value was 74.6%.

A short description of the next experiment: Viability qHTS for spleen associated tyrosine kinase inhibitor (SYKi) drug resistant MV4-11 cells (AID 1963824). Note: nearly all actives have a fitted effect of over 35% in size. To be noted: SYKi-resistant MV4-11 viability, CellTiter-Glo, 72 h; series mostly up to 45 µM; viability, % of control: at the top concentration. The procedure, abridged: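 CellTiter-Glo luminescence, read 10 min after reagent addition, reports viability after a 72 hr compound exposure. Cells are an MV4-11 line made resistant to SYK inhibition, seeded at 500 per well onto compound-containing plates.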
Take `Nc1nc2cc(-c3ccc4ncc(C(=O)N5CCOCC5)n4c3)ccc2o1`: the Potency was 10.5 µM (active).
On to `CO[C@H]1C[C@@H]2CC[C@@H](C)[C@@](O)(O2)C(=O)C(=O)N2CCCC[C@H]2C(=O)O[C@H]([C@H](C)C[C@@H]2CC[C@@H](OP(C)(C)=O)[C@H](OC)C2)CC(=O)[C@H](C)/C=C(\C)[C@@H](O)[C@@H](OC)C(=O)[C@H](C)C[C@H](C)/C=C/C=C/C=C/1C`, for which the Potency was 3.72 µM (active).
With `CN(C)c1ccnc2sc3c(=O)n(N4CCCCCC4)cnc3c12`, the Potency is 20.6 µM (active).
The same measure, in the same setting: under `NC(=O)c1cnc(-c2ccc(C3(N)CCC3)cc2)c(-c2ccccc2)c1` stands 20.9 µM (active) and 580 nM (active); under `Cc1cc2c(F)c(Oc3ncnn4cc(OCC(C)O)c(C)c34)ccc2[nH]1` (centres undefined), 8.2 µM (active).
Consider `C=C(C(=O)O)[C@H]1C[C@]2(C)[C@@H](O)CC[C@]23O[C@H]1C[C@@H]3C`, for which the “viability, % of control” value is 77.7%.
`COc1cc(N2CCN(C)CC2)ccc1Nc1ncc2c(n1)N(C)c1ccccc1C(=O)N2`: the Potency is 13.2 µM (active).
With `C[C@H]1CC[C@@]2(OC1)O[C@H]1CC3C4CC[C@H]5C[C@@H](O)CC[C@]5(C)C4CC(=O)[C@]3(C)[C@H]1[C@@H]2C` (some centres undefined), the “viability, % of control” value is 65.6% [at 17.3 µM].
Turning to `CC(=O)N[C@@H](C(=O)O[C@H]1CCC(C)(C)[C@@H]2CCC3=C(COC3=O)[C@@]12C)C(C)C`, the “viability, % of control” value is 74.2%.
In the case of `Cc1ccccc1C(=O)Nc1ccc(C(=O)N2CCC[C@@H](O)c3cc(Cl)ccc32)c(C)c1`, the Potency is 20.6 µM (active).
Still for that read-out and setting: under `CC/C=C/C=C/C1(C)OC(CC(CO)OC)=CC1=O` (centres undefined) stands 23.1 µM (active); under `Cc1c(C(=O)Nc2ccc(Oc3ccnc4[nH]cc(-c5ccccc5)c34)c(F)c2)c(=O)n(-c2ccc(F)cc2)n1C`, 0.0206 µM (active); under `Cn1cc(C2=C(c3cn(CCCSC(=N)N)c4ccccc34)C(=O)NC2=O)c2ccccc21`, 0.411 µM (active).
On to `CC1=C(CO)C2(C)CCCC(C)(C)C2C(O)C1O` (centres undefined), for which the “viability, % of control” value is 78.5%.
Consider `Nc1ccn([C@H]2O[C@@H](CO)[C@H](O)[C@H]2O)c(=O)n1`, for which the Potency is 1.46 µM (active).
Consider `CC1CCC2(NC1)OC1CC3C4CC=C5CC(O[C@@H]6O[C@H](CO)[C@@H](O[C@@H]7O[C@@H](C)[C@H](O)[C@@H](O)[C@H]7O)[C@H](O)[C@H]6O[C@@H]6O[C@@H](C)[C@H](O)[C@@H](O)[C@H]6O)CCC5(C)C4CCC3(C)C1C2C` (some centres undefined), for which the Potency was 5.51 µM (active).
On to `COc1cn(-c2ccc(-n3cccn3)cc2F)nc(-c2ccnn2-c2ccccc2)c1=O`, for which the “viability, % of control” value is 83.2%.
As to `COC(=O)CC(O)CC(O)/C=C/c1c(C)ccc2c1C(OC(C)=O)CC(C)C2` (centres undefined), the Potency is 1.8 µM (active).
Regarding `Cc1cc(C)c(NC(=O)N(Cc2ccc3c(c2)Cc2ccccc2-3)C2CCCCCC2)c(C)c1`, the Potency was 16.4 µM (active).
Same read-out and setting: under `C=C1C(=O)O[C@@H]2C=C(COC(C)=O)CC/C=C(\CO)CC[C@@H]12` stands 14.3 µM (active).
`O=C(O)/C=C/c1cc2c(cc1O[C@@H]1O[C@H](CO)[C@@H](O)[C@H](O)[C@H]1O)OCO2`: the “viability, % of control” value is 69.4%.
Same read-out and setting: for `Cc1c(O)cc2c(c1O)COC1(O)CCCOC21` (centres undefined) the value was 111%.
Still for that read-out and setting: for `C[C@@]1(O)[C@H](O)[C@@H](CO)O[C@H]1n1cnc2c(=O)[nH]c(N)nc21` the value was 74.1%.
For the molecule `O=C1CCc2cc(S(=O)(=O)Nc3cccc(Cl)c3)ccc2N1`, the Potency was 16.4 µM (active).
Regarding `CC1=C(C)C(=O)OC(C(C)C2C(O)CC3C4C5OC5C5(O)CC(OC6OC(CO)C(O)C(O)C6O)CC(O)C5(C)C4CCC32C)C1` (centres undefined), the “viability, % of control” value is 82.3% [at 17.3 µM].
Turning to `CNC(=O)c1ccccc1Nc1cc(Nc2ccc(N3CCOCC3)cc2OC)ncc1C(F)(F)F`, the Potency is 0.326 µM (active).
Same read-out and setting: for `CCCc1cc(C)[nH]c(=O)c1CNC(=O)c1cc(-c2ccc(N3CCN(C(C)C)CC3)nc2)cc2c1cnn2C(C)C` the value was 8.2 µM (active) and 8.33 µM (active).
The same measure, in the same setting: under `C=C(C)C(=O)OC1C(OC(C)=O)/C(C=O)=C\CC/C(CO)=C/C2OC(=O)C(=C)C21` (centres undefined) stands 2 µM (active).
